# G9a block: blocks human histone lysine methyltransferase G9a; Q96KQ7; G9a H3K9 monomethylation, AlphaScreen, 2 h; 8.8% of 350,000 active; Potency, µM (titrated, usually from 102 µM), for inactives: at the highest dose activity, negative = inhibition, most hits filed as inhibitors; note: % is set by controls: 0 for no effect and ±100 for the full control effect; nearly all actives have a fitted effect of over 75% in size
# Target sequence (Q96KQ7 913-1193 limits assumed): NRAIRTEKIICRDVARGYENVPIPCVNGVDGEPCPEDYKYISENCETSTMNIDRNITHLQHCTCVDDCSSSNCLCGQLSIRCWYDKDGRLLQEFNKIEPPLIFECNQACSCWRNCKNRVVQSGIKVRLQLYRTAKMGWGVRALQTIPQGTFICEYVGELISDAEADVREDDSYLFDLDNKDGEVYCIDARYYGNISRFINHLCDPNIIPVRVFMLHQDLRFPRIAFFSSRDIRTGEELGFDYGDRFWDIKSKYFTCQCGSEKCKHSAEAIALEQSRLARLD
#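 G9a (20 nM) preincubated 15 min RT with compounds, then 500 nM biotinylated H3K9 peptide and 20 uM SAM added; 2 h RT reaction. Monomethyl-H3K9 product detected by AlphaScreen with anti-H3K9me1 antibody, streptavidin donor and anti-rabbit IgG acceptor beads.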
# BAZ2B inh: blocks human BAZ2B | Q9UIF8 | AlphaScreen BAZ2B-H3K14Ac peptide displacement | Potency, µM (highest dose often 114 µM), for inactives: at the highest dose activity change, negative = inhibition, most hits filed as inhibitors | 4.4% of 360,000 active | AID 504333; note: % is set by controls: 0 for no effect and ±100 for the full control effect; nearly all actives have a fitted effect of over 60% in size
#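 Inhibition is scored as reduced AlphaScreen emission. The BAZ2B/b-H3(5-23)K14Ac complex (50 nM each) in PBS pH 7.4, 0.01% Tween-20 meets compound (up to 110 uM) for 30 min at RT before bead addition.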
# HP1b chromo inh: HP1-beta chromodomain-methylated histone interaction inhibition | AlphaScreen HP1-beta / biotin-H3K9me3 peptide binding | Potency, µM (highest dose often 114 µM), without a hit: at the highest dose activity change, negative = inhibition, most hits filed as inhibitors | 0.56% of 390,000 active; note: nearly all actives have a fitted effect of over 70% in size
# Target sequence (P83916 whole entry, looked up): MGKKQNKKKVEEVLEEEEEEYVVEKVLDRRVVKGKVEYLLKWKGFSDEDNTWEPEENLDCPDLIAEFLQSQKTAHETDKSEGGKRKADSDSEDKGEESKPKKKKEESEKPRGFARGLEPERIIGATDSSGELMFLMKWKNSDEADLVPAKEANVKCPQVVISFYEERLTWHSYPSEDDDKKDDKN
#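 HP1-beta protein (50 nM final) preincubated 30 min at room temperature with biotinylated H3(1-18)K9me3 peptide (50 nM) in PBS pH 7.4, 0.01% Tween-20, then compound added for 30 min. AlphaScreen streptavidin donor/nickel chelate acceptor beads (10 ug/mL final), 30 min dark, luminescence read.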
# JMJD2A Tudor inh: inhibitors of human JMJD2A Tudor domain. O75164. AlphaScreen JMJD2A-Tudor / H3K4me3 peptide binding. Potency, µM (series often up to 114 µM), inactives show at the highest dose activity change, negative = inhibition, actives largely listed as inhibitors. 4.4% of 390,000 active; note: % is set by controls: 0 for no effect and ±100 for the full control effect; nearly all actives have a fitted effect of over 50% in size
# Sfp inh: inhibitors of Bacillus subtilis Sfp phosphopantetheinyl transferase. 3.5% of 310,000 active. Biochemical Sfp PPTase activity, qHTS. Potency, µM, for inactives: largest response in the series, negative = inhibition, most hits filed as inhibitors;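 note: the enzyme is Sfp with the accession as filed and its product quenches rhodamine fluorescence; 0% = enzyme reaction without inhibitor and -100% = no enzyme wells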
#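 Fluorescence-quenching assay: 15 nM Sfp-PPTase preincubated 15 min at room temperature with compound, then 5 uM rhodamine-CoA and 12.5 uM BHQ-2-labelled YbbR peptide added. Fluorescence (ex 525/em 598 nm) read at start and after 30 min; difference gives rate.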
# The depositor's hits bear a star; u = inconclusive; x = no result given; ! = repeats disagree; [ ] = another dose, or the depositor's remark. Shown are actives, neighbours in structure and some others; about 12% of the full set was active somewhere. Calls come from the whole dose curve; as a rule, active = well fitted curve in the direction sought with a large enough effect; inconclusive = small, poorly fitted or top-dose-only effect, or another doubt; inactive = no such curve, though single readings can be large; an effect the other way counts as inactive or inconclusive. Potency is the fitted concentration of half-maximal effect.
SMILES,G9a block,BAZ2B inh,HP1b chromo inh,JMJD2A Tudor inh,Sfp inh
O=C(Cn1c(=O)n2ncnc2c2c3c(sc21)CCCC3)c1ccccc1,-29%[12.7 µM],-19%,11%,-8%,-22%
Cc1cccc(C(=O)OCC(=O)N2CC(C)CC(C)C2)c1C (centres undefined),x,x,56%,13%,x
COc1cc(Cl)ccc1NC(=S)N(CCCN1CCOCC1)Cc1cn(C)c2ccccc12,18µM*,u,u,u,11µM*
CC(C)c1nnc(NC(=O)c2nc(SCc3ccc(F)cc3)ncc2Cl)s1,0%[59 µM],-20%,38%,-21%,x
CC(=O)c1sc(Nc2cccc(C)c2)nc1C,39%,50µM*,45%,0%,12%
Cc1ccc(C(=O)Nc2ccccc2C(=O)O)cc1S(=O)(=O)Nc1ccc(Br)cc1,x,x,0%,-22%,x
Cc1cc(C)nc(Sc2ccc(/C=C(\C#N)C(N)=O)o2)n1,-1%[59 µM],-2%,14%,-7%,6%
CCCn1c(=O)c2sccc2n2c(CCCC(=O)NC3CCCCC3)nnc12,-2%[59 µM],-4%,44%,5%,x
Cc1ccc([N+](=O)[O-])cc1S(=O)(=O)Nc1ccc(C(=O)N(C)C)cc1,3%,-34%,54%,6%,18%
Cc1sc2nc(C3CC3)nc(SCC(=O)N3CC(=O)Nc4ccccc43)c2c1C,u,-25%,0%,-26%,-16%
CC(=O)NC(c1cccs1)c1cc([N+](=O)[O-])c2cccnc2c1O (centres undefined),7.9µM*,4µM*,10%,35µM*,1µM*
O=C(/C(C=Nc1ccc(Br)cc1)=C(/O)c1ccco1)C(F)(F)F,45µM*,-1%,38%,-25%,6%
N#CC1=CN(Cc2ccccc2)C=C(/C=N/Nc2ccccc2)C1,3.5µM*,-35%,1%,u,-21%
O=C(NNC(=S)NC(=O)c1ccccc1[N+](=O)[O-])c1ccc(Cl)cc1Cl,18µM*,3%,5%,-6%,24%
CCOC(=O)C1=NNC(C(=O)c2ccccc2)C1c1ccc(C)cc1 (centres undefined),-3%,-21%,20%,-20%,10%
COc1ccc2[nH]c(C)c(CCNC(=S)Nc3cccc(C)c3)c2c1,45µM*,35µM*,-3%,u,-9%
Cc1c(O)ccc(C(=O)CN2CCN(Cc3ccccc3)CC2)c1O,79µM*,-31%,72%,9%,-8%
COC(=O)c1ccc(/C=C/C(=O)c2ccc(OC)cc2)cc1,-8%,11%,3%,100µM*,4%
CCCC1Cc2c(sc3ncnc(N)c23)CO1 (centres undefined),45µM*,5%,60%,-6%,-7%
CCOC(=O)c1cccc(NC(=O)N2CC=C(c3c[nH]c4ccccc34)CC2)c1,-51%[59 µM],-35%,-15%,-32%,x
Cc1cc(CNC(=O)c2ccc3c(c2)OCO3)c2ccccc2n1,35µM*,-33%,43%,-5%,1%
Oc1c(CN2CCN(c3ccccc3)CC2)cc(Br)c2cccnc12,-9%[59 µM],u,40%,-36%,13%
Cc1ccc(C)c(N2CCN(C(=O)CCS(=O)(=O)c3ccc4c(c3)NC(=O)CO4)CC2)c1,6%[59 µM],-31%,4%,-32%,8%
OCCOCCN1CCN(C(=S)Nc2ccccc2)CC1,u,-2%,43%,-8%,9%
Cc1oc(-c2cccs2)nc1CN1CC[C@@](O)(c2ccccc2)[C@H]2CCCC[C@@H]21,u,-17%,42%,-26%,13%
SMILES,G9a block,BAZ2B inh,HP1b chromo inh,JMJD2A Tudor inh,Sfp inh
COCCCN(C(=S)Nc1c(C)cc(C)cc1C)C(C)c1ccccn1 (centres undefined),40µM*,-25%,6%,-7%,22µM*
COc1ccccc1N1CCN(C(=O)c2cc3c(C)nc4ccccc4c3o2)CC1,50µM*,u,24%,-33%,-12%
NC(=O)CC(NC(=O)c1cccc(Br)c1)c1ccc(N2CCN(c3ccccn3)CC2)c([N+](=O)[O-])c1 (centres undefined),50µM*,u,-6%,u,3%
CN(c1ccccc1)S(=O)(=O)c1cccc(C(=O)NCCc2ccc(O)c(O)c2)c1,8.9µM*,-38%,u,13µM*,18µM*
OC(CNCC1CCCO1)Cn1c2ccc(Cl)cc2c2cc(Cl)ccc21 (centres undefined),0%[2.33 µM],-35%,18%,-9%[57.1 µM],50µM*
Cc1n[nH]c(=O)c2c(NC(=O)CSc3nnc(C4CC4)n3C)oc(C)c12,40µM*,-38%,47%,-14%,x
CCCCC[C@H](O)/C=C/[C@H]1[C@H](O)CC(O)[C@@H]1C/C=C\CCCC(=O)O (some centres undefined),38%[59 µM],x,x,x,24%
COc1cc(C2c3c(oc4ccccc4c3=O)C(=O)N2c2ccc(C)cn2)ccc1O (centres undefined),-47%,-17%,40%,-11%,2%

# Screening data: PubChem, National Center for Advancing Translational Sciences (NCATS)
